# In PubChem BioAssay (NCATS):
# Results filed as inconclusive are left out. A call without a number means that no potency is given here. A number with no mark means an inactive call. Active and inactive are the calls of the source. Calls follow the shape of the dose curve; as a rule, active = well fitted curve in the direction sought with a large enough effect; inconclusive = small, poorly fitted or top-dose-only effect, or another doubt; inactive = no such curve, though single readings can be large; an effect the other way counts as inactive or inconclusive.
# How the values were obtained:
# [1] = qHTS for Inhibitors of the Aldehyde Dehydrogenase Family (ALDH1A2, ALDH1A3, ALDH2, ALDH3A1) (AID 2061307); also: nearly all actives have a fitted effect of over 50% in size; as to potency: test system not described further here; potency is read from the fitted curve at half-maximal effect
# [2] = target: Aldehyde dehydrogenase, mitochondrial (Homo sapiens) (UniProt P05091); assay: qHTS for Inhibitors of the Aldehyde Dehydrogenase Family (ALDH2) Primary screen (AID 2061308); also: nearly all actives have a fitted effect of over 55% in size
# [3] = target: Retinaldehyde dehydrogenase 3 (Homo sapiens) (UniProt P47895); assay: qHTS for Inhibitors of the Aldehyde Dehydrogenase Family (ALDH1A3) Primary screen (AID 2061315); also: potency is read from the fitted curve at half-maximal effect
# [4] = target: Aldehyde dehydrogenase 1A1 (Homo sapiens) (UniProt P00352); assay: qHTS for Inhibitors of the Aldehyde Dehydrogenase Family (ALDH1A1) Confirmatory screens (AID 2061316); also: nearly all actives have a fitted effect of over 65% in size; also: potency is read from the fitted curve at half-maximal effect
# [5] = BET inhibitor-based combinations targeting novel dependencies in MECOM-rearranged (r) AML: SET-2 cell line (AID 2202231); conditions: SET-2 AML cells viability, CellTiter-Glo luminescence, 48 h; viability: hits give low values, series mostly up to about 46 µM; also: nearly all actives have a fitted effect of over 35% in size
# Procedure, shortened: (§1)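 A 48 hr incubation preceded viability reading by CellTiter-Glo, with 15 min room-temperature development. Dose series had 11 points; normalization used DMSO and empty wells; AUC was computed and mean-centered per line as Z-AUC.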
# [6] = BET inhibitor-based combinations targeting novel dependencies in MECOM-rearranged (r) AML: OCI-AML3 cell line (AID 2202232); conditions: Potency: OCI-AML3 viability; also: series mostly up to about 46 µM; nearly all actives have a fitted effect of over 35% in size
# Procedure, shortened: as §1
# [7] = BET inhibitor-based combinations targeting novel dependencies in MECOM-rearranged (r) AML: HNT-34 cell line (AID 2202234); also: nearly all actives have a fitted effect of over 35% in size
# Procedure, shortened: (§2)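 Each compound is tested in an 11-point concentration series against 500 seeded cells/well for 48 hr. The luminescent viability signal is normalized to DMSO and blank wells, then reduced to AUC and a cell-line-centred Z-AUC.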
# [8] = BET inhibitor-based combinations targeting novel dependencies in MECOM-rearranged (r) AML: UCSD-AML1 cell line (AID 2202235); also: series mostly up to about 46 µM; nearly all actives have a fitted effect of over 40% in size
# Procedure, shortened: as §2
# [9] = BET inhibitor-based combinations targeting novel dependencies in MECOM-rearranged (r) AML: AML-191 cell line (AID 2202236; also: nearly all actives have a fitted effect of over 35% in size)
# Procedure, shortened: as §1
# [10] = BET inhibitor-based combinations targeting novel dependencies in MECOM-rearranged (r) AML: AML-194 cell line (AID 2202237; also: nearly all actives have a fitted effect of over 40% in size)
# Procedure, shortened: as §1
# [11] = BET inhibitor-based combinations targeting novel dependencies in MECOM-rearranged (r) AML: MV-4-11 cell line (AID 2202233); also: potency is read from the fitted curve at half-maximal effect; nearly all actives have a fitted effect of over 45% in size
# Procedure, shortened: as §2
compound,measurement,setting,value
CN(Cc1ccco1)c1ncnc2ccc(-c3ccoc3)cc12,Potency,[1],inactive
same,Potency,[2],inactive
same,Potency,[3],inactive
same,Potency,[4],12.7 µM (active)
O=C(O)c1ccc(S(=O)(=O)N[C@H](Cc2ccc(O)cc2)C(=O)O)cc1,Potency,[1],inactive
same,Potency,[2],inactive
same,Potency,[3],inactive
same,Potency,[4],10.1 µM (active)
Fc1cnc(-c2ccccc2C(F)F)nc1NCC1CCN(c2cnccn2)CC1,Potency,[1],inactive
same,Potency,[2],inactive
same,Potency,[3],inactive
N#Cc1nc(Nc2ccc(F)cc2)nc(NC2CCCC2)n1,Potency,[1],3.16 µM (active)
same,Potency,[2],inactive
same,Potency,[3],inactive
CC(=O)N1CCc2cc(-c3nc(NC(=O)Cc4ccc5c(c4)OCO5)sc3C)ccc21,Potency,[1],2.01 µM (active)
same,Potency,[2],inactive
same,Potency,[3],inactive
same,Potency,[4],10.1 µM (active)
COc1ccc(C2Nc3ccccc3C(=O)N2C2CCCC2)cc1COc1ccc(NC(C)=O)cc1 (centres undefined),Potency,[1],1.59 µM (active)
same,Potency,[2],inactive
same,Potency,[3],inactive
same,Potency,[4],20.1 µM (active)
CN(CC(=O)O)c1ncnc2ccc(-c3ccc4c(c3)OCO4)cc12,Potency,[1],inactive
same,Potency,[2],inactive
same,Potency,[3],inactive
Cc1nc(-c2ccccc2)oc1-c1ccc2ncnc(NCc3ncc[nH]3)c2c1,Potency,[1],inactive
same,Potency,[2],inactive
same,Potency,[3],inactive
O=C(O)C1CCN(c2ncc(-c3ccc4c(c3)OCCCO4)s2)CC1,Potency,[1],1.52 µM (active)
same,Potency,[2],inactive
same,Potency,[3],0.447 µM (active)
C/C=C/C=C/C(O)=C1/C(=O)[C@]2(C)C3/C(=C(O)/C=C/C=C/C)C(=O)C4(C)C1[C@]1(C)O[C@@]4(O)[C@@]3(C)O[C@@]12O,Potency,[1],inactive
same,Potency,[2],inactive
same,Potency,[3],inactive
same,Potency,[4],12.3 µM (active)
CC(=O)C1CCN(c2ncc(-c3cccc(N(C)C)c3)s2)CC1,Potency,[1],5.65 µM (active)
same,Potency,[2],inactive
same,Potency,[3],inactive
same,Potency,[4],10.1 µM (active)
NCC(=O)Nc1cncc(-c2nn3c(=O)cc(N4CCNCC4)nc3s2)c1,Potency,[1],inactive
same,Potency,[2],inactive
same,Potency,[3],inactive
same,viability,[5],111%
same,Potency,[6],inactive
same,Potency,[7],inactive
same,Potency,[8],inactive
same,Potency,[9],inactive
same,Potency,[10],inactive
COc1ccc(C2Nc3ccccc3C(=O)N2Cc2ccccc2OC)cc1COc1ccc(NC(C)=O)cc1 (centres undefined),Potency,[1],2.25 µM (active)
same,Potency,[2],inactive
same,Potency,[3],inactive
same,Potency,[4],22.5 µM (active)
CNc1sc(-c2cccc3ccccc23)nc1C(=O)OC,Potency,[1],15.9 µM (active)
same,Potency,[2],inactive
same,Potency,[3],inactive
same,Potency,[4],14.2 µM (active)
O=C(Nc1nc(-c2ccccc2)cs1)c1ccncc1NS(=O)(=O)c1ccccc1Cl,Potency,[1],22.5 µM (active)
same,Potency,[2],inactive
same,Potency,[3],inactive
COC(=O)c1ccc(O)c2ncc(-c3ccc(C(=O)N4CCNCC4)cc3)cc12,Potency,[1],inactive
same,Potency,[2],inactive
same,Potency,[3],inactive
same,Potency,[4],inactive
N[C@@H](Cc1ccc(OS(=O)(=O)c2cccnc2)cc1)C(=O)N1CCN(c2ccccc2)CC1,Potency,[1],5.65 µM (active)
same,Potency,[2],inactive
same,Potency,[3],inactive
same,Potency,[4],10.1 µM (active)
NC(=O)C1CCN(c2nc(-c3ccccc3[N+](=O)[O-])cs2)CC1,Potency,[1],12.7 µM (active)
same,Potency,[2],inactive
same,Potency,[3],inactive
same,Potency,[4],5.04 µM (active)
CSc1ccc(-c2cnc(N3CCC(C(N)=O)CC3)s2)cc1,Potency,[1],3.18 µM (active)
same,Potency,[2],inactive
same,Potency,[3],inactive
COc1ccc(C2Nc3ccccc3C(=O)N2Cc2ccccc2Cl)cc1COc1ccc(NC(C)=O)cc1 (centres undefined),Potency,[1],8.96 µM (active)
same,Potency,[2],inactive
same,Potency,[3],inactive
N#Cc1ccc(CNc2nc(-c3ccccc3C(F)(F)F)nc3ccccc23)cc1,Potency,[1],17.9 µM (active)
same,Potency,[2],inactive
same,Potency,[3],inactive
same,Potency,[4],14.2 µM (active)
Cc1ccc(-n2c(C)cc(-c3nnc4n3CCCCC4)c2C)cc1,Potency,[1],inactive
same,Potency,[2],inactive
same,Potency,[3],inactive
same,Potency,[4],20.1 µM (active)
same,viability,[5],104%
same,Potency,[11],23.5 µM (active)
same,Potency,[8],inactive
same,Potency,[9],inactive
same,Potency,[10],inactive
COc1ccc(NC(=O)CN(C)C(=O)c2cc3c(s2)CCC3)cc1,Potency,[1],inactive
same,Potency,[2],inactive
same,Potency,[3],inactive
CC(=O)c1cccc(-c2csc(N3CCC(C(N)=O)CC3)n2)c1,Potency,[1],11.3 µM (active)
same,Potency,[2],inactive
same,Potency,[4],5.65 µM (active)
Cc1ccc2nc3sc(C(=O)Nc4ccncc4)cc3cc2c1,Potency,[1],11.3 µM (active)
same,Potency,[2],inactive
same,Potency,[3],inactive
same,Potency,[4],14.2 µM (active)
CC(C)(C)OC(=O)NCCOCCOCCOCCn1ncc2c1CCCC2NC(=O)c1ccccn1 (centres undefined),Potency,[1],inactive
same,Potency,[2],inactive
same,Potency,[3],inactive
COc1ccc(C2Nc3ccccc3C(=O)N2CCCN(C)C)cc1COc1ccc(NC(C)=O)cc1 (centres undefined),Potency,[1],7.12 µM (active)
same,Potency,[2],inactive
same,Potency,[3],inactive
COc1cc(/C=C2\C(=O)Nc3ccccc32)ccc1O,Potency,[1],inactive
same,Potency,[2],inactive
same,Potency,[3],inactive
